Hits are enriched below; roughly 3.9% of the tested compounds scored in any of these assays.
NTR1 agonist – activates human neurotensin receptor 1; NTR1-U2OS beta-arrestin-GFP spot imaging, agonist mode; activation, % at 20 µM; AID 493036; actives 0.17% (n = 330,000);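 active = activation at or above 40% of the spot to cytoplasm intensity ratio, with at least 20 cells analyzed; inconclusive = wells under 20 cells, flagged as cytotoxic or low count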
Target sequence (P30989 whole entry, looked up): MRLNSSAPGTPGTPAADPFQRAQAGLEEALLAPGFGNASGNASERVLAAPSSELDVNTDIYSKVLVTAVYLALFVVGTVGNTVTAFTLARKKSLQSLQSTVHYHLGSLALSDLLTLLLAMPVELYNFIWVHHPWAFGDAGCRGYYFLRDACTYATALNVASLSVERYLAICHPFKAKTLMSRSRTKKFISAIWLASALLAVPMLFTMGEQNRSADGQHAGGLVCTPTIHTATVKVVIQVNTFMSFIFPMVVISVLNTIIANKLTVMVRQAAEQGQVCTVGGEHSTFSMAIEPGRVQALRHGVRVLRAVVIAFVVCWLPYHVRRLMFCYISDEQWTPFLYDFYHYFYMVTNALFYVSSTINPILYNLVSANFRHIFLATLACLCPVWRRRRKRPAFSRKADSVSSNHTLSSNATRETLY
SUMO HTRF inh – SUMOylation inhibition; P63279; HTRF SUMOylation assay, SAE1/SAE2 + UBC9, in vitro; inhibition, % at 35 µM; actives 0.36% (n = 290,000); in the data active = inhibition above about 50%, passing the limit was not always enough; inconclusive = no clear call, values can overlap the other calls
Target sequence (P63279 whole entry, looked up): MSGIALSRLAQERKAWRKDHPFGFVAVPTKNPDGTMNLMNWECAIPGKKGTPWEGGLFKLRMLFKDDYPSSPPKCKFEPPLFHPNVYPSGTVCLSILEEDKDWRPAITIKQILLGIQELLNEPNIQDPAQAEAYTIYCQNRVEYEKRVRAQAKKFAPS
Cardio protect – myocardial damage modulation in H9c2 cells; H9c2 cardiomyocytes, H2O2 injury protection, ATPLite, 2 h; protection from H2O2 cell death, % at 20 µM; actives 0.63% (n = 360,000);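 active = compounds giving at least 50% protection of heart cells from peroxide-induced death in the single-dose screen, raw or plate-pattern-corrected value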
ALR H2O2 inh – human ALR oxidase inhibition via reduced H2O2; P55789; purified ALR, DTT oxidation, H2O2 HRP-luminol luminescence; inhibition, % (test concentration not listed); actives 3.8% (n = 290,000);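 active = mean replicate inhibition above about 79%, with every replicate also reaching it, limit read from the data; inconclusive = only one of the two criteria met; inactive = mean below limit and not every replicate reaching it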
Each line names hits and unclear results; the compound was inactive in the other large screens.

COc1ccc(C(C)=O)cc1CSCCC(=O)O	ALR H2O2 inh 98.3
Cn1ccnc1SC(=O)N1c2ccccc2Sc2ccccc21	ALR H2O2 inh 98.5
CCOC(=O)N1CCN(S(=O)(=O)c2ccc(C(=O)N(CCCN(C)C)c3nc4cc(OC)ccc4s3)cc2)CC1	none (no result: SUMO HTRF inh)
O=C(/C=C/c1ccc2c(c1)OCCO2)N1CCN(c2ccc(F)cc2)CC1	none (no result: ALR H2O2 inh)
Cn1c(SCC(=O)Nc2ccc3[nH]c(=O)[nH]c3c2)nnc1-c1ccc(F)cc1	ALR H2O2 inh 99
O=C(O)CCN1c2ccccc2Sc2ccccc21	ALR H2O2 inh 82 (no result: NTR1 agonist)
CCCCCCCC(=O)N/N=C/c1ccco1	none
Cc1ccc(S(=O)(=O)N2CCN=C2SCc2cccnc2)cc1	ALR H2O2 inh 98.4
C=CCNc1nc(C(=O)OCC(=O)Nc2c(Cl)cccc2C(F)(F)F)cs1	none (no result: SUMO HTRF inh)
Cc1oc(-c2cccs2)nc1CS(=O)CC(=O)NCc1ccc2c(c1)OCO2 (configuration not stated)	none
CN(C)c1ccc2nc3ccc(=[N+](C)C)cc-3sc2c1	ALR H2O2 inh 99
CCc1c(O)nc(SCC(=O)Nc2cc(C)on2)n(-c2ccccc2)c1=O	ALR H2O2 inh 97
COc1cccc(N2C(=O)CC(Nc3ccc(N4CCOCC4)cc3)C2=O)c1 (configuration not stated)	ALR H2O2 inh 99
CCOc1ccc(-c2nc(CCl)cs2)cc1OC	ALR H2O2 inh 98.8
COc1ccc(OC)c2sc(N(CCCN(C)C)C(=O)CCS(=O)(=O)c3ccccc3)nc12	none (no result: SUMO HTRF inh)
COc1cc2c(cc1OC)C(CCc1ccccc1)=NCC2	none (no result: ALR H2O2 inh)
C/C(=N\Nc1ccc(Cl)c(C(=O)O)c1)c1cccc([N+](=O)[O-])c1	ALR H2O2 inh 98
COc1cc(/C=N/NC(=O)C(=O)Nc2ccccn2)ccc1O	ALR H2O2 inh inconclusive
COc1cccc(N2CCN(C(=O)c3ccc(CSc4nc5ccncc5[nH]4)cc3)CC2)c1	none (no result: ALR H2O2 inh)
O=S(=O)(c1ccccc1)N1CCN=C1SCc1cccnc1	ALR H2O2 inh 99.5
COc1ccc(NC2CCCN(C(=O)c3cccc(C)n3)C2)cc1OC (configuration not stated)	ALR H2O2 inh inconclusive
Cc1ccc(CSC2=NCCN2S(=O)(=O)c2ccc(C)cc2)cc1	none (no result: NTR1 agonist, SUMO HTRF inh, ALR H2O2 inh)
Cc1cc(N/N=C/c2ccccc2O)c2ccccc2n1	ALR H2O2 inh 98.7
COc1cc(/C=N/n2c(-c3n[nH]c4c3CCC4)n[nH]c2=S)ccc1O	ALR H2O2 inh 99.4
CS(=O)(=O)c1ccc(-c2cnc3c(NC=O)cc(-c4ccsc4)cn23)cc1	Cardio protect 81.2 (no result: NTR1 agonist, SUMO HTRF inh, ALR H2O2 inh)
Cc1oc(-c2ccc(Cl)cc2)nc1CSCC(=O)NCCCN1CCOCC1	ALR H2O2 inh 99.1
CC(C)n1nc(C(=O)Nc2nc3ccccc3[nH]2)c2ccccc2c1=O	Cardio protect 60
COc1cc(-c2nc3cnccn3c2Nc2ccc3c(c2)OCCO3)ccc1O	ALR H2O2 inh 99
Cn1cnnc1SCc1ccccc1Br	none
CCOC(=O)NN1C(=O)c2ccccc2NC1c1ccccn1 (configuration not stated)	none
O=C(O)c1ccc(-n2c(/C=C/c3cccc([N+](=O)[O-])c3)nc3ccccc3c2=O)cc1	ALR H2O2 inh 90.4
CCn1c(=O)c(C(=O)NCCc2ccccc2)c(O)c2ccccc21	none
O=C(Nc1cc2ccccc2oc1=O)c1ccccc1	none
Cc1cccc(NC(=O)CSCC(=O)N=c2sccn2C)c1	none (no result: SUMO HTRF inh)
Cc1cccc(NC(=S)N/N=C/c2cccc(O)c2)c1C	none (no result: ALR H2O2 inh)
CCc1nc(SCC(=O)N2CCN(C(=O)c3ccco3)CC2)c2c3c(sc2n1)CCCC3	none
COc1ccc(-c2oc(=O)c3cc(OC)c(OC)cc3c2C(F)(F)F)cc1	none (no result: SUMO HTRF inh)
CCN(CC(=O)Nc1c(F)cccc1F)C(=O)CCCc1nc2ccccc2c(=O)[nH]1	none (no result: SUMO HTRF inh)
COc1ccc(NC(=S)NNC(=O)c2ccco2)c(OC)c1	ALR H2O2 inh 77
COc1cc2cc(NC(C)=O)cc(NCc3ccccc3)c2cc1OC	none
CCOC(=O)c1c(/N=C/c2cccc([N+](=O)[O-])c2O)sc(C)c1C	ALR H2O2 inh 86
CCS(=O)(=O)N1CCN=C1SCc1cccnc1	ALR H2O2 inh 98.5
COc1c(C)cc(C(=O)C2CCCN(C(=O)CCCn3cncn3)C2)cc1C (configuration not stated)	none
CCN(CC)C(=O)COc1ccc2oc(-c3ccco3)cc(=O)c2c1	SUMO HTRF inh 53 (no result: ALR H2O2 inh)
CCc1cc(CNC(=O)CCc2nnc(CCCc3ccccc3)o2)on1	none
C=CCN1C(=O)/C(=C\C=C2\N(C)c3ccccc3C2(C)C)SC1=S	none
CCOC(=O)C1CCN(c2cc3c(cc2NC(=O)c2ccccc2Br)n(C)c(=O)n3C)CC1	Cardio protect 52 (no result: SUMO HTRF inh)
N#CCC(=O)Nc1ccc(C(=O)OCC(=O)Nc2cc(-c3ccccc3)nn2-c2ccccc2)cc1	none (no result: NTR1 agonist, SUMO HTRF inh, ALR H2O2 inh)
Cc1c(C(=O)Nc2nc(-c3ccccn3)cs2)oc2ccccc12	Cardio protect 54.0 (no result: SUMO HTRF inh, ALR H2O2 inh)
Cc1ccc(-n2nc3ccc(N)cc3n2)c(C)c1	SUMO HTRF inh 50.4
Cc1ccc(NC(NC(=O)c2ccccc2[N+](=O)[O-])C(Cl)(Cl)Cl)cc1 (configuration not stated)	ALR H2O2 inh 99
Cc1cccc(C(=O)NC(=S)Nc2ccccc2C(=O)O)c1	ALR H2O2 inh 98.7
O=C(CCc1nc2ccccc2c(=O)[nH]1)NCc1ccco1	Cardio protect 76.0
O=C1NCN(c2ccccc2)C12CCN(CCCC(c1ccc(F)cc1)c1ccc(F)cc1)CC2	NTR1 agonist 40
O=C(NCCO)Nc1ccc2nc(-c3ccco3)c(-c3ccco3)nc2c1	SUMO HTRF inh 98 (no result: Cardio protect)
Cc1cccn2cc(CSc3ccccc3N)nc12	ALR H2O2 inh 81.4
COc1ccc(/C=N/Nc2cc(N(C)C)nc(N(C)C)n2)cc1	SUMO HTRF inh 95.4
O=C(CCc1nc2ccccc2c(=O)[nH]1)N1CCN(C/C=C/c2ccccc2)CC1	Cardio protect 59 (no result: ALR H2O2 inh)
COc1cc(-c2nc3cnccn3c2Nc2ccc(C)cc2)ccc1O	ALR H2O2 inh 99
Cc1cccc(N2CCN(CC(=O)N(C)Cc3ccccc3)CC2C)c1 (configuration not stated)	ALR H2O2 inh 98
CC[C@@H]1[C@H]2CCCC(=O)N3CC[C@@H](C[C@@H]1Nc1ccccc1)[C@@H]23	ALR H2O2 inh 99
CN(C)c1ccc(N2C(=O)CC(Nc3ccc(N4CCOCC4)cc3)C2=O)cc1 (configuration not stated)	none
Cc1ccccc1NC1=C/C(=N\S(=O)(=O)c2ccc(C(=O)O)cc2)c2ccccc2C1=O	SUMO HTRF inh 88.5 (no result: ALR H2O2 inh)
Cc1cc(C)n(-c2nc(Nc3ccccc3)nc(-n3nc(C)cc3C)n2)n1	none
COc1ccc(OC)c(CN(CCN2CCOCC2)C(=O)Nc2ccccc2)c1	none (no result: ALR H2O2 inh)
O=C(COc1nsnc1N1CCOCC1)N/N=C/c1ccccc1O	Cardio protect 73 (no result: ALR H2O2 inh)
Cc1ccc(NC(=O)NCCCN2CCCC2=O)c(C)c1	none
Cc1ccc(C)c(-n2c(-c3cccnc3)n[nH]c2=S)c1	none
CCc1c(O)nc(SCC(=O)Nc2ccccc2)n(-c2ccccc2)c1=O	ALR H2O2 inh 99
CCOc1ccc2[nH]c(C(=O)N/N=C/c3cc(OC)c(OC)c(OC)c3)cc2c1	none
Cc1cccc(N=C2NC(=O)/C(=C/C=C/c3ccco3)S2)c1C	SUMO HTRF inh 58 (no result: NTR1 agonist, ALR H2O2 inh)
Cc1ccc(S(=O)(=O)/N=C(\CCl)N2CCOCC2)cc1	ALR H2O2 inh 97.4 (no result: NTR1 agonist)
Cc1c(C(=O)N2CCCCC2)sc(NC(=O)c2ccco2)c1C#N	none

Screening data deposited in PubChem BioAssay by several laboratories.
